About 25,000 (6.9%) of roughly 360,000 compounds were called active. A call without a number means that no potency is given here. Not shown: some 9% with an inconclusive outcome. Calls follow the shape of the dose curve; as a rule, active = well fitted inhibition curve with a large enough effect; inconclusive = small, poorly fitted or top-dose-only effect; inactive = flat fitted curve, though single readings scatter. The full list was thinned out, with actives kept by preference.
Target: Luciferin 4-monooxygenase (Photinus pyralis) (UniProt P08659)
Assay: qHTS profiling assay for firefly luciferase inhibitor/activator using purifed enzyme and Km concentrations of substrates (counterscreen for miR-21 project); also: nearly all actives have a fitted effect of over 55% in size
Conditions: purified FLuc, luminescence inhibition; series mostly up to 57.5 µM
Summary of the method: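 Biochemical qHTS of compounds, final roughly 60 µM downward over six points, against 10 nM purified firefly luciferase using Km concentrations of substrates (10 uM D-luciferin, 10 uM ATP) in Tris acetate pH 7.5 buffer; luminescence output.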
Potency is read from the fitted curve at half-maximal effect.

Luciferin 4-monooxygenase (Photinus pyralis), sequence (P08659 whole entry, looked up): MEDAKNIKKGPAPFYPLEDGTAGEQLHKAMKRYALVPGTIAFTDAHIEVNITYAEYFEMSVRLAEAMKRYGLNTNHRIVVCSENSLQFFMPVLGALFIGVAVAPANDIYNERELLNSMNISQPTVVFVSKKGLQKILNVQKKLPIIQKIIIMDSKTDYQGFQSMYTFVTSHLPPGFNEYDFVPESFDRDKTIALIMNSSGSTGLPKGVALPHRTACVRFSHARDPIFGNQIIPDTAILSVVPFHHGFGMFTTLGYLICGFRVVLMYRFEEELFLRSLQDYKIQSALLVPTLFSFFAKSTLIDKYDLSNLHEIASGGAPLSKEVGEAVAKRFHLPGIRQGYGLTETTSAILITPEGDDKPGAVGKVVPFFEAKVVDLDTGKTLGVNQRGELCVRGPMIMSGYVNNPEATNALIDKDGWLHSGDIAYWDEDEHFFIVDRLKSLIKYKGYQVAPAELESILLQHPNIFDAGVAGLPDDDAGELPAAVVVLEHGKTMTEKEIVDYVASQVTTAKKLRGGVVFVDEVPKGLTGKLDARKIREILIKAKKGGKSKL

**Q.** With Cc1ccc(/C=C2\SC(=S)N(CCC(=O)Nc3ccc(O)cc3)C2=O)cc1 as the compound, how does the Potency read?
**A.** inactive

**Q.** For CC(=O)c1ccc(S(=O)(=O)N(C)CCCC(=O)N(C)Cc2ccccc2F)cc1, which Potency is on record?
**A.** inactive

**Q.** With CC1CCN(C(=O)c2ccc(CSc3ccc(Cl)cc3)cc2)CC1 as the compound, how does the Potency read?
**A.** inactive

**Q.** Which Potency does the source give for Nc1cccc(S(=O)(=O)Nc2ccc(SC(F)F)cc2)c1 here?
**A.** inactive

**Q.** CC(C)C12CN3CC(C(C)C)(CN(C1)C3c1ccc(OCc3ccccc3)cc1)C2=O (stereo unspecified) was tested. Which Potency did it give?
**A.** inactive

**Q.** With CCOC(=O)c1cn(CC)c2cc(F)c(F)cc2c1=O as the compound, how does the Potency read?
**A.** inactive

**Q.** With CC1=NNC(=O)C1CCC(=O)N/N=C\c1cccc(Cl)c1 (stereo unspecified) as the compound, how does the Potency read?
**A.** inactive

**Q.** O=C(c1ccc(Cl)cc1)n1nc(-c2cccnc2)nc1NCc1ccc(F)cc1 was tested. Which Potency did it give?
**A.** inactive

**Q.** O=C(Nc1ccc(-c2nnc(-c3ccccc3)o2)cc1)C1CCCO1 (stereo unspecified) was tested. Which Potency did it give?
**A.** 3.38 µM (active)

**Q.** With CCCCSc1nnc2c(n1)OC=Nc1ccccc1-2 as the compound, how does the Potency read?
**A.** 23.9 µM (active)

**Q.** How did the Potency turn out when CCn1cc(C(=O)N2CCN(c3cc(Cl)ccc3C)CC2)c(=O)c2cc(S(=O)(=O)N3CCCC3)ccc21 was run?
**A.** inactive

**Q.** Which Potency does the source give for CCc1ccc(NC(=O)CCCc2nnc3n(CCCOC)c(=O)c4sccc4n23)cc1 here?
**A.** inactive

**Q.** How did the Potency turn out when Cc1cccc(NC(=O)c2cccnc2Cl)n1 was run?
**A.** inactive

**Q.** With Cc1cccc(N2CCN(C(=O)c3ccc(Nc4nc5ccccc5n5nnnc45)cc3)CC2)c1C as the compound, how does the Potency read?
**A.** inactive

**Q.** COc1ccc(Br)cc1CN1CCN(C(=O)c2cccc(OC)c2OC)CC1 was tested. Which Potency did it give?
**A.** inactive

**Q.** For COc1ccc(C2=CC(c3ccccc3Cl)n3nc(-c4ccc(Cl)cc4)nc3N2)cc1 (stereo unspecified), which Potency is on record?
**A.** inactive

**Q.** Cc1ccc(-n2c(C)cc(/C=C(\C#N)C(=O)NCC3CCCO3)c2C)cc1 (stereo unspecified) was tested. Which Potency did it give?
**A.** 0.675 µM (active)

**Q.** Which Potency does the source give for CC(C)c1ccc(-c2noc(C3CCCN(S(C)(=O)=O)C3)n2)cc1 (stereo unspecified) here?
**A.** 19 µM (active)

**Q.** Which Potency does the source give for CCOC(=O)c1sc(NC(=O)CSc2n[nH]c(CC)n2)nc1C here?
**A.** inactive

**Q.** How did the Potency turn out when CC(C)CNC(=O)COC(=O)/C=C/c1ccccc1[N+](=O)[O-] was run?
**A.** inactive

**Q.** Which Potency does the source give for COc1ccccc1-c1nnc(SCC(N)=O)o1 here?
**A.** inactive

**Q.** With C/C(=C\c1ccccc1)C1NC(=O)c2c(sc3c2CCCC3)N1 (stereo unspecified) as the compound, how does the Potency read?
**A.** inactive

**Q.** How did the Potency turn out when Cc1ccc(-n2nc(N)c3c(=O)oc(N(C)C)nc32)cc1 was run?
**A.** inactive

**Q.** For Cc1ccc(S(=O)(=O)Oc2ccc(/C=N/NC(=O)c3ccncc3)cc2)cc1, which Potency is on record?
**A.** inactive

**Q.** Which Potency does the source give for CC(=O)COc1ccc2c(-c3ccccc3)cc(=O)oc2c1 here?
**A.** 16.9 µM (active)

**Q.** Which Potency does the source give for O=C(O)CCn1c(Cc2ccccc2)nc2ccccc21 here?
**A.** inactive

**Q.** How did the Potency turn out when CC(=O)C1C(c2ccc(Cl)cc2)c2c(n[nH]c2C)CC1(C)O (stereo unspecified) was run?
**A.** inactive

**Q.** With O=C(Nc1cccn(Cc2ccccc2Cl)c1=O)NC1CCCCC1 as the compound, how does the Potency read?
**A.** 21.3 µM (active)

**Q.** COc1ccc(CCN2C(=O)c3oc4cc(C)cc(C)c4c(=O)c3C2c2ccccc2F)cc1OC (stereo unspecified) was tested. Which Potency did it give?
**A.** inactive

**Q.** How did the Potency turn out when COC(=O)c1ccc(C(=O)OC)c(NC(=S)N2CCN(c3ccc(F)cc3)CC2)c1 was run?
**A.** inactive

**Q.** For CS(=O)(=O)N1CCN(c2cccc(Cl)n2)CC1, which Potency is on record?
**A.** inactive

**Q.** Cc1cc(NC(=O)CCS(=O)(=O)c2ccc(F)cc2)no1 was tested. Which Potency did it give?
**A.** inactive

**Q.** How did the Potency turn out when CC(=O)N(C1=C(Cl)C(=O)c2ccccc2C1=O)c1ccc(C(=O)O)cc1 was run?
**A.** 1.69 µM (active)

**Q.** CN1c2ccc(Cl)cc2-c2nc(SCC(=O)Nc3cc(F)ccc3F)ncc2S1(=O)=O was tested. Which Potency did it give?
**A.** inactive

**Q.** For Cc1ccc(Nc2c(-c3ccc(C)s3)nc3ccccn23)cc1, which Potency is on record?
**A.** 13.5 µM (active)

**Q.** With CCN(CC)CCNC(=O)c1ccc(NC(=O)c2cc(-c3ccncc3)nc3ccccc23)cc1 as the compound, how does the Potency read?
**A.** inactive

**Q.** CCOc1ccc(N2C(=O)CSC2=NC#N)cc1 was tested. Which Potency did it give?
**A.** inactive

**Q.** With Cc1cc(C(=O)N/N=C/c2ccccc2[N+](=O)[O-])c(C)o1 as the compound, how does the Potency read?
**A.** 16.9 µM (active)

**Q.** How did the Potency turn out when CCn1c2ccccc2c2nnc(N3CCN(c4cc(C)ccc4C)CC3)nc21 was run?
**A.** inactive

**Q.** Which Potency does the source give for COc1ccc(NC(=O)C2CCCN(S(=O)(=O)c3c(C)[nH]c(=O)[nH]c3=O)C2)c(OC)c1 (stereo unspecified) here?
**A.** inactive

**Q.** For NC(=O)C1CCN(C(=O)c2cccc(NC(=O)c3nsc4ccccc34)c2)CC1, which Potency is on record?
**A.** 12 µM (active)

**Q.** O=C(/C=C/Nc1ccccc1)c1cnc(-c2ccccc2)s1 was tested. Which Potency did it give?
**A.** inactive

**Q.** How did the Potency turn out when Cc1c(C(=O)NCc2ccccc2Br)oc2ccc3c(c12)C(=O)CC(C)(C)O3 was run?
**A.** 1.69 µM (active)

**Q.** With O=C(NCCCn1ccnc1)c1cc2c(s1)CCCC2 as the compound, how does the Potency read?
**A.** inactive

**Q.** How did the Potency turn out when COCCN(CCOC)c1nc(N)c2c(N)nc3c(c2c1C#N)CC(=O)N3Cc1ccc(Cl)cc1 was run?
**A.** inactive

**Q.** Which Potency does the source give for CCOc1ccc(NC(=S)N2CCC(NC(=O)c3ccccc3)CC2)cc1 here?
**A.** inactive

**Q.** How did the Potency turn out when Cc1ccc(S(=O)(=O)c2nnn3c2nc(N2CCN(c4ccccc4F)CC2)c2cc(Cl)ccc23)cc1C was run?
**A.** inactive

**Q.** How did the Potency turn out when CCn1c(CNC(=O)C23CC4CC(CC(C4)C2)C3)nnc1SCC(=O)Nc1ccc(OC)cc1 was run?
**A.** inactive

**Q.** How did the Potency turn out when CSc1ccccc1C(=O)Nc1cccc(C(C)=O)c1 was run?
**A.** inactive

**Q.** With O=C1NC(c2ccncc2)Nc2sc3c(c21)CCCC3 (stereo unspecified) as the compound, how does the Potency read?
**A.** 21.3 µM (active)

**Q.** How did the Potency turn out when NCCCCCC(=O)N/N=C/c1ccc2nccnc2c1 was run?
**A.** inactive

**Q.** With CS(=O)(=O)Nc1ccccc1C(=O)OCC(=O)NC1CC1 as the compound, how does the Potency read?
**A.** inactive

**Q.** Cc1ccc2nc(Nc3ccccc3O)nc(-c3ccccc3)c2c1 was tested. Which Potency did it give?
**A.** inactive

**Q.** COCCn1c(C)cc(C(=O)CSc2nc3ccccc3c(=O)n2C(C)COC)c1C (stereo unspecified) was tested. Which Potency did it give?
**A.** inactive

**Q.** CCOc1ccc(/C(O)=C2\C(=O)C(=O)N(c3ccc(OC)cc3)C2c2ccccc2[N+](=O)[O-])cc1 (stereo unspecified) was tested. Which Potency did it give?
**A.** 8.49 µM (active)

**Q.** With COc1ccc(S(=O)(=O)N2CCN(C(C)C(=O)Nc3ccc(C(C)C)cc3)CC2)cc1 (stereo unspecified) as the compound, how does the Potency read?
**A.** inactive

**Q.** With CN(C)c1ccc(NC(=O)CSc2nc(-c3ccco3)cc(C(F)(F)F)n2)cc1 as the compound, how does the Potency read?
**A.** inactive

**Q.** For COc1ccc(-c2cn3cccnc3n2)cc1, which Potency is on record?
**A.** 13.5 µM (active)

**Q.** Which Potency does the source give for Cc1ccc(C)c(Cn2c(CCCNC(=O)C3CCCCC3)nc3ccccc32)c1 here?
**A.** inactive

**Q.** CN(C)CCCNC(=S)N1CCN(c2nc(-c3ccccc3)cs2)CC1 was tested. Which Potency did it give?
**A.** inactive

**Q.** CC(=O)N/N=C(\C)c1ccc(Br)cc1Br was tested. Which Potency did it give?
**A.** inactive

**Q.** Which Potency does the source give for CCOC(=O)N1CCN(C(=O)CNC(=O)Cc2ccc(Cl)cc2)CC1 here?
**A.** inactive

**Q.** Which Potency does the source give for CCOC(=O)c1[nH]c(C)c(C(=O)OCC(=O)N2c3ccccc3CC2C)c1C (stereo unspecified) here?
**A.** inactive

**Q.** With Cc1ccc(-n2c(SCC(=O)N3CCC(C(=O)O)CC3)nc3ccccc3c2=O)cc1C as the compound, how does the Potency read?
**A.** 13.5 µM (active)

**Q.** With Cc1ccc2oc(C(=O)Nc3ccc(S(=O)(=O)N4CCCCCC4)cc3)cc(=O)c2c1 as the compound, how does the Potency read?
**A.** inactive

**Q.** For O=C(c1ccc(NS(=O)(=O)c2ccc3[nH]c(=O)[nH]c3c2)cc1)N1CCCCC1, which Potency is on record?
**A.** inactive

Reference: PubChem BioAssay AID588342 (National Center for Advancing Translational Sciences (NCATS), 2011)
